The text below walks through data of PubChem BioAssay (NCI).

Each structure is given as a SMILES string. The panel holds about 83,000 compounds, 20% with a hit somewhere; the sample as a whole holds those more often.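 Results are percent growth after 48 hours of single-concentration exposure. 100 means growth as in untreated cells, lower positive values show inhibition; negative values down to -100 show cell death.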 Activity calls are given as the source filed them. Rule for the calls: active = growth percent below 10; inactive = the rest.

This assay deals with MDA-MB-468 breast. Nature of the assay: NCI-60 one-dose screen, 48 h (100 = growth as untreated, 0 = no growth, -100 = all killed). The settings on record: 10 µM unless noted.
Consider `O=C(Nc1ccccc1)OCC1OCOC(COC(=O)Nc2ccccc2)C1OC(=O)Nc1ccccc1` (stereo not given), for which the growth is -1.51% (active).

For the molecule `Cc1nc(N)nc(SCc2ccccc2)c1Br`, the growth was 69% (inactive).

With `Cc1ccc(C(=O)N2C/C(=C/c3ccccc3)C(=O)/C(=C/c3ccccc3)C2)cc1`, the growth was 18.1% (inactive).

As for `C=C(C)[C@@H]1C[C@H](O)Cc2cc(F)ccc2N1`, the growth was 89.3% (inactive).

As for `O=C(CCCCCn1c2ccccc2c2c3c(c4c5ccccc5[nH]c4c21)C(=O)N(O)C3=O)N1CCOCC1`, the growth was 3.68% (active).

On to `CCOC(=O)Nc1nccs1`, for which the growth is 120% (inactive).

As to `C=C[C@]1(C)C=C2CC[C@@H]3C(C)(C)C(=O)CC[C@@]3(C)[C@@H]2CC1`, the growth was 110% (inactive).

On to `Cc1c(C2=CCCCC2)c2ccccn2c1C(=O)c1cccc(S(=O)(=O)N2CCOCC2)c1`, for which the growth was 51.5% (inactive).

For the molecule `Cc1ncc(C(=O)Nc2ccc(CN3CCN(C)CC3)c(C(F)(F)F)c2)cc1C#Cc1c(N)ncc2ccccc12`, the growth is -74.8% (active).

With `NC(=S)N/N=C/c1ccc(OC(=O)COc2ccccc2)cn1`, the growth is 29.7% (inactive).

`Cc1ccc(NC(=O)N[C@@H](Cc2cc(F)cc(F)c2)C(=O)NC2C(=O)N3CCC[C@H]3C(=O)N3CCCC[C@H]3C(=O)N[C@@H](C)C(=O)N3C[C@H](C)C[C@H]3C(=O)O[C@H]2C)c(F)c1` (stereo not given in full): the growth was -12.1% (active).

For `CC(c1ccccn1)C(C)(O)C(C)c1ccccn1` (stereo not given), the growth is 106% (inactive).

Take `c1cc2cccc3c4cccc5cccc(c(c1)c23)c54`: the growth is 101% (inactive).

`COC(=O)c1n[nH]c2ccc3nc(-c4cn[nH]c4C(F)(F)F)c4c(c3c12)CCCC4`: the growth is 73.8% (inactive).

Turning to `COCCCNC1=C(C#N)C(=O)NC(c2cccs2)S1` (stereo not given), the growth is 93.8% (inactive).

Take `CCN(CC)CCOc1ccccc1-n1c(C)ccc1-c1ccccc1`: the growth was 85.1% (inactive).

In the case of `COP(=O)(OC)c1nnn(-c2cccc([N+](=O)[O-])c2)c1C`, the growth is 120% (inactive).

As for `CCCCCCCCCCN(CCCCCCCCCC)CC(=O)c1ccc2cc(Br)c3ccccc3c2c1`, the growth is 100% (inactive).

For `CCC1=C[C@@H]2CN(C1)Cc1c([nH]c3ccccc13)[C@@](C(=O)OC)(c1cc3c(cc1OC)N(C)[C@H]1[C@@](O)(C(=O)OC)[C@H](OC(C)=O)[C@]4(CC)[C@@H]5C[C@@H]5CN5CC[C@]31[C@@H]54)C2`, the growth is -31.7% (active).

For the molecule `Cc1nc2ccc(Nc3nc(N4CCOCC4)nc(N4CCN(C)CC4)n3)cc2n1Cc1ccccc1`, the growth was 66.8% (inactive).

With `COc1c2c(cc3c1C(=O)N[C@@H]1[C@@H](O)[C@@H](O)[C@H](O)C[C@@H]31)OCCO2`, the growth was 93.1% (inactive).

Take `COc1cc(/C=C2\CCCC3C2=Nc2ccccc2NC3c2cc(OC)c(OC)c(OC)c2)cc(OC)c1OC` (stereo not given): the growth was -6.85% (active).

Take `CC(=O)[C@H]1CC[C@]2(C)[C@@H]1CC[C@@H]1[C@@]3(C)CC(CCC#N)(CCC#N)C(=O)C(C)(C)[C@@H]3CC[C@]12C`: the growth was 99.7% (inactive).

As to `CCOC(=O)c1sc(NC(=O)COc2ccc(/C=C3\Cc4ccc(Cl)cc4C3=O)cc2)nc1C`, the growth is 115% (inactive).

Consider `CCNc1ncnc2n[nH]nc12`, for which the growth is 97.2% (inactive).

Consider `C[n+]1cccc(NC(=O)c2ccc3ccc4ccc(C(=O)Nc5ccc[n+](C)c5)nc4c3n2)c1`, for which the growth was -15.9% (active).

On to `COc1cccc(Cn2c(-c3nonc3N)nc3ccccc32)c1`, for which the growth was -12.2% (active).

As for `CN1CCN(Cc2ccc(NC(=O)c3cncc(C#Cc4cnc5ccc(OC6CCOCC6)nn45)c3)cc2C(F)(F)F)CC1`, the growth is -62.5% (active).

In the case of `Nc1n[nH]c2cccc(C#Cc3cccc(NC(=O)c4cccc(OC(F)(F)F)c4)c3)c12`, the growth is 106% (inactive).

Take `CC/C(=C(\c1ccc(O)cc1)c1ccc(OCCN(C)CCN(C)C(=O)CCC(=O)c2c(C)[nH]c(/C=C3\N=C(c4ccc[nH]4)C=C3OC)c2C)cc1)c1ccccc1`: the growth was 65.9% (inactive).

As for `COc1ccc(-c2ncnc3c2ncn3CC#CCCl)cc1`, the growth is 20.8% (inactive).

For the molecule `COc1ccc(C2Nc3nc(OC)n(C)c(=O)c3N=C3c4ccccc4C(=O)C32)cc1` (stereo not given), the growth is 104% (inactive).

Regarding `Cc1cc(C(=O)O)c(C)n1-c1cccc(C(=O)O)c1`, the growth was 70.1% (inactive).

In the case of `CN(C)c1ccc(C(=O)c2ccc(N(C)C)c(N)c2)cc1N`, the growth was -20.9% (active).

Regarding `O=C(NC1CCC(Br)CC1)C1CCCC(S(=O)(=O)NC2CCCCC2)C1` (stereo not given), the growth is -3.64% [25 µM] (active).

As to `CCOC(=O)c1cc(C(=O)c2cc(OC)c(OC)c(OC)c2)n2c1ccc1c3cccnc3ccc12`, the growth is 61.5% (inactive).

Take `O=C(CN1CCN(c2cccc(Cl)c2)CC1)N1CCN(c2nnc(-c3ccc(Cl)cc3)c(-c3ccc(Cl)cc3)n2)CC1`: the growth was 97.5% (inactive).

For `Cc1c(C(N)=O)sc2c1c(=O)n(Cc1ccccc1)c1nnc(SCC(=O)Nc3ccc(Cl)cc3)n21`, the growth was 39.6% (inactive).

With `COc1cc(-c2cc(-c3ccc(N(C)C)cc3)nc(N3CCC(O)CC3)c2C#N)cc(OC)c1OC`, the growth was -21.2% (active).

`O=C(COc1ccc(/C=C2\Cc3ccccc3C2=O)cc1)c1ccc(Cl)cc1`: the growth was 111% (inactive).
